# Assay results taken from PubChem BioAssay (NCATS).
# Records with an inconclusive call do not appear. The source made the active and inactive calls. The call rests on the fitted dose curve; in most records, active means well fitted inhibition curve with a large enough effect; inconclusive means small, poorly fitted or top-dose-only effect; inactive means flat fitted curve, though single readings scatter.
# Target: Calcium and integrin-binding protein 1 (Homo sapiens) (UniProt Q99828)
# Assay: Primary qHTS for Identification of Calcium Integrin Binding Protein 1 (CIB1) Competitor (AID 1508620); further: top concentration of the series differs between compounds
# Details: CIB1-GST / FITC-alphaIIb peptide fluorescence polarization; series mostly up to 114 µM; activity change, negative = inhibition: at the top concentration
# Outline: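 Fluorescence polarization competition: GST-tagged CIB1 (1 uM final) preincubated with compound 15 min at room temperature, then FITC-labelled alphaIIb peptide (100 nM final) added. After 15 min at room temperature, polarization read at Ex 480/Em 540.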
# On the % scale 0 is the no-effect control and ±100 the full control effect.
# Sequence of Calcium and integrin-binding protein 1 (Homo sapiens) (Q99828 whole entry, looked up): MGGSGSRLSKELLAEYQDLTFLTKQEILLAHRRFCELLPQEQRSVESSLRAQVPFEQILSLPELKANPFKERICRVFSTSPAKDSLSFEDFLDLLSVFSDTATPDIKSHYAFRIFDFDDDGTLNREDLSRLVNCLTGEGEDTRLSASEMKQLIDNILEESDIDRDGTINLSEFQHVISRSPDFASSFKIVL
row,Compound,"activity change, negative = inhibition"
1,O=C(Nc1ccc(Oc2ccccc2)cc1)Nc1nnc(-c2ccncc2)s1,1.14% (inactive)
2,c1cncc(-c2ccc(CNc3nc(-n4ccnc4)nc4ccccc34)cc2)c1,6.93% (inactive)
3,CCCCn1cnc2cc(C(=O)N3CCCCC3)ccc21,-5.51% (inactive)
4,Nc1ccc(S(=O)(=O)N2CCCN(S(=O)(=O)c3ccc4c(c3)OCCO4)CC2)cc1,3.56% (inactive)
5,O=C(O)c1ccc(-c2ccc3ncnc(NCCc4cnc[nH]4)c3c2)o1,-11.9% (inactive)
6,CN(c1ccccc1)c1ccc(CNc2nn3c(=O)c4ccccc4nc3s2)cc1,6.4% (inactive)
7,Cc1nc(SCC(=O)c2ccc(F)cc2)n[nH]1,-0.986% (inactive)
8,O=[S+]([O-])(Nc1ccc2ccccc2c1)c1ccc(NCc2ccc(Cl)cc2O)cc1,6.11% (inactive)
9,COc1cccc(-c2nc3cc(NC(=O)c4ccc(C)c([N+](=O)[O-])c4)ccc3o2)c1,21.5% (inactive)
10,O=C(COC(=O)CNC(=O)c1ccccc1Cl)Nc1cc(C(F)(F)F)ccc1Cl,-1.44% (inactive)
11,Nc1ccccc1C(=O)NCc1ccco1,4.95% (inactive)
12,COc1cc(O)c(C(CC(=O)N2CCC[C@@H](C)C2)c2ccc3c(c2)OCO3)c(OC)c1 (some centres not stated),1.86% [at 228 µM] (inactive)
13,Cc1cc(NS(=O)(=O)c2ccc(NC(=O)CCc3ccc(Cl)c(Cl)c3)cc2)no1,-18.1% (inactive)
14,Cc1ccc(C[C@@H](NS(=O)(=O)c2ccc(C(=O)O)cc2)C(=O)O)cc1,1.18% (inactive)
15,Cc1ccccc1C(=O)N1CCc2cc(-c3ccnc(NC(=O)Cc4ccccc4)n3)ccc21,4.64% (inactive)
16,N#Cc1cccc(-c2noc(-c3ccccc3F)n2)c1,2.85% (inactive)
17,O=C(Nc1ccccn1)c1sc2ccc([N+](=O)[O-])cc2c1Cl,-2.69% (inactive)
